FBPA Giardia inh: blocks Giardia fructose-bisphosphate aldolase activity. A8B2U2. purified Giardia FBPA. Potency, µM (series often up to 59.6 µM), for the others: at the highest dose activity, negative = inhibition, most hits filed as inhibitors. 290,000 tested, 0.71% active. AID 2451; further: nearly all actives have a fitted effect of over 55% in size
Target sequence (A8B2U2 whole entry, looked up): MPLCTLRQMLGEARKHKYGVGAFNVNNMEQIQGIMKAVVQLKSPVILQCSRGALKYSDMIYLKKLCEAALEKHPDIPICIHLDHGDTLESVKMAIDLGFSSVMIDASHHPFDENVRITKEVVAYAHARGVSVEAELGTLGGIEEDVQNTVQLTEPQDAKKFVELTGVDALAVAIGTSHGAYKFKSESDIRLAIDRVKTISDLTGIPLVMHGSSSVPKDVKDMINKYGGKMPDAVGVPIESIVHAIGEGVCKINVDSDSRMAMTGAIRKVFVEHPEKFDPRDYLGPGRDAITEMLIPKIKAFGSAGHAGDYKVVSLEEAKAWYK
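40 nM FBPA preincubated 10 min at RT with compound (up to 57.5 uM final), then substrate plus GAPDH/TPI/NAD/arsenate coupling and diaphorase/resazurin added. Fluorescence read after 20 min at RT, 525/598 nm.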
Sm TGR block: blocks Schistosoma mansoni thioredoxin glutathione reductase | Q962Y6 | purified TGR, DTNB reduction, TNB absorbance 405 nm | Potency, µM (doses to about 114 µM), for the others: top-dose activity change, negative = inhibition, actives largely listed as inhibitors | 360,000 tested, 3% active; further: nearly all actives have a fitted effect of over 60% in size
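Kinetic colorimetric format: TGR-catalysed, NADPH-driven DTNB reduction monitored via TNB absorbance. Enzyme dispensed at 20 nM; compound exposure 15 min at room temperature before reaction start.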
AmpC no deterg: inhibitors of E. coli AmpC beta-lactamase without detergent; AmpC nitrocefin hydrolysis, absorbance 480 nm, 0.0001% Triton; Potency, µM (highest dose often 57.1 µM), without a hit: at the highest dose activity change, negative = inhibition, actives largely listed as inhibitors; AID 485341; 330,000 tested, 0.52% active;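 further: plate controls were no compound for no effect and no enzyme for full effect; nearly all actives have a fitted effect of over 20% in size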
Target sequence (P00811 whole entry, looked up): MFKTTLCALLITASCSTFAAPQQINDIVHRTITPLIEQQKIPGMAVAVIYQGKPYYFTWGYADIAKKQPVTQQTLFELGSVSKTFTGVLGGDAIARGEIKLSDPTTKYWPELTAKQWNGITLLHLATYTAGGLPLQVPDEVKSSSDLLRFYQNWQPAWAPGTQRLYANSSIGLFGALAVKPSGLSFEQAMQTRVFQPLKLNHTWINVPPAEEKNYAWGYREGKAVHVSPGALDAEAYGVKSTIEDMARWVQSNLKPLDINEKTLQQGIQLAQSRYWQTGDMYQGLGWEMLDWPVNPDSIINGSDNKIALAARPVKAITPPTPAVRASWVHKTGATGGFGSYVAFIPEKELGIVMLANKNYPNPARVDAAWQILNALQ
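20 mM phosphate pH 7.0 + 0.01% (detergent screen) or 0.0001% Triton X-100; 5.3 nM AmpC reagent; cpd preinc 15 min RT; nitrocefin (800 uM stock) to start; A480 q20 s × 4 min; Activity was normalised to no-enzyme and no-compound control wells.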
RE007 growth inh: less growth of the S. pombe RE007 Vpr strain | 360,000 tested, 0.21% active | S. pombe RE007 Vpr strain, BacTiter-Glo ATP luminescence, 24 h | AID 651644 | Potency, µM (series often up to 92.2 µM), inactives show at the top dose activity change, negative = less growth, most hits filed as inhibitors; active means well fitted falling curve with a large enough effect; inconclusive means small, poorly fitted or top-dose-only effect; inactive means no such curve, though single readings can be large or run the other way; further: nearly all actives have a fitted effect of over 50% in size
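Fission yeast strain RE007, carrying one chromosomally integrated HIV-1 vpr copy, was seeded at OD 0.01 in PMG+AL medium with 23 nL pinned compound. After 24 h at 30 °C and 99% humidity, viability was read by BacTiter-Glo luminescence.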
AmpC inh detg: AmpC beta-lactamase inhibition with detergent present | AmpC hydrolysis of nitrocefin, absorbance 480 nm, 0.01% Triton | Potency, µM (titrated, usually from 114 µM), inactives show at the highest dose activity change, negative = inhibition, actives largely listed as inhibitors | 370,000 tested, 0.041% active;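 further: 0% = no-compound wells and -100% = no-enzyme wells; nearly all actives have a fitted effect of over 25% in size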
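AmpC (5.3 nM in the dispensed reagent) in 20 mM phosphate pH 7.0 with 0.01% (detergent screen) or 0.0001% Triton X-100 was preincubated with compounds for 15 min at room temperature. Nitrocefin was then added from an 800 uM solution, and hydrolysis was followed at 480 nm.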
An asterisk follows results filed as active; ? = inconclusive; . = no result given; [ ] = remark or other dose. Only some compounds are listed: those with a hit (about 3.4% of all), similar ones and a draw of the others. Unless noted, the call rests on the fitted dose curve; in most records, active means well fitted curve in the direction sought with a large enough effect; inconclusive means small, poorly fitted or top-dose-only effect, or another doubt; inactive means no such curve, though single readings can be large; an effect the other way counts as inactive or inconclusive. Unless noted, on the % scale 0 is the no-effect control and ±100 the full control effect; potency means the concentration at half of the fitted maximal effect.

SMILES	FBPA Giardia inh	Sm TGR block	AmpC no deterg	RE007 growth inh	AmpC inh detg
Cc1ccc2cc3cc(C(=O)NCCCN4CCCCCC4)oc3nc2c1	-2.3%	31.6µM*	50.5%	?	1.6%
O=C(O)C(C(=O)/C=C/c1ccco1)=C1SCCS1	-6.8%	0.0%	-26.6%	-1.3%	?
COc1ccc(-n2nc3c(c2NC(=O)CCl)CSC3)cc1	-10.9%	8.91µM*	-15.3%	-3.8%	4.2%
CCC(C)NC(=O)CN(c1ccc(OC)cc1)S(=O)(=O)c1ccc(NC(C)=O)cc1 (centres undefined)	-8.3%	6.3%	-0.7%	1.0%	-14.8%
CC(NC(=O)c1ccccc1F)C1CC1 (centres undefined)	7.9%	-13.8%	-0.5%	-3.5%	-5.1%
O=c1c2ccccc2nc(/C=C/c2ccc([N+](=O)[O-])cc2)n1CCCO	-8.8%	-10.1%	46.9%	20.3%	?
Cc1ccc(C(=O)NC(C)C(c2cccs2)N2CCCC2)s1 (centres undefined)	0.6%	-26.6%	-25.1%	-14.0%	2.2%
CCCC/C=C/C(NC(=O)OCc1ccccc1Cl)c1ccccc1 (centres undefined)	5.1%	.	.	.	.
COc1ccccc1CC(=O)NC1CCN(Cc2ccccc2)CC1	7.9%	-2.7%	-4.1%	-2.3%	5.1%
Cc1ccc(C)c(CN2C(=O)c3ccccc3S(=O)(=O)c3ccc(C(=O)NCCc4ccc(Cl)cc4)cc32)c1	.	-8.7%	.	.	-8.4%
CCOc1ccc(NC(=O)CC2C(=O)N(c3ccccc3)C(=O)N2C2CCCC2)cc1 (centres undefined)	.	50.1µM*	.	.	25.4%
NC(CCc1ccccc1)c1csc(NC(=O)Nc2ccccc2Oc2ccccc2)n1 (centres undefined)	.	.	.	0.9%	.
COc1ccc(-c2nnc(N(C)C(=O)c3cccnc3)s2)cc1	-9.4%	-27.0%	22.8%	-5.8%	?
O=C(NC(=S)Nc1ccc(-c2ccc(CO)o2)cc1)c1cccs1	-14.0%	8.91µM*	10µM*	8.2%	7.8%
O=C(CCSc1ccccc1)Nc1nnc(-c2ccccc2)o1	24.1%	0.0%	-36.1%	8.9%	-14.3%
Cc1ccc(SC(=O)c2c(C)noc2-c2cc(C)on2)cc1	-1.1%	7.94µM*	-7.6%	-23.0%	2.2%
CCCCS(=O)(=O)N1CN(S(=O)(=O)CCCC)C2NC(=O)NC21 (centres undefined)	13.1%	35.5µM*	10.9%	17.9%	1.8%
CCOC(=O)c1ccc(Oc2nc(SC)nc(N(C)C)n2)cc1	1.4%	3.1%	26.4%	14.4%	?
Cc1nnc(NC(=O)CSc2nnc(Cc3cccn3C)n2C)s1	-8.2%	?	31.6µM*	-0.1%	5.4%
Cc1ccc(S(=O)(=O)n2nc(-c3ccc(Cl)cc3)nc2NCc2ccc(F)cc2)cc1	.	13.1%	.	.	20.4%
O=C(CSc1nccc(-c2cccs2)n1)Nc1cccc(Cl)c1Cl	-0.9%	2.6%	-24.8%	-3.6%	6.4%
CCC1=Nc2ccccc2NC2=C1C(=O)CCC2	?	-8.6%	-21.5%	-3.9%	-10.1%
CCn1c(=NC(=O)CCS(=O)(=O)c2ccccc2)sc2cccc(OC)c21	.	-6.4%	-11.7%	-12.5%	1.0%
CC(=O)c1cccc(CN2CCN(Cc3ccc(F)cc3)C(CCO)C2)c1 (centres undefined)	1.4%	44.7µM*	19.0%	-5.7%	4.3%
COc1cc2c(cc1OC)CN(C(=O)c1ccc([N+](=O)[O-])o1)CC2	-22.8%	28.2µM*	4.3%	-6.8%	-1.1%
SMILES	FBPA Giardia inh	Sm TGR block	AmpC no deterg	RE007 growth inh	AmpC inh detg
CCCC(=O)Nc1nnc(Sc2ccc(N(C)C)cc2)s1	15.6%	-14.5%	-23.4%	2.9%	?
Cc1ccc(-c2nc3nc(C)cc(N4CCN(c5cc(Cl)ccc5C)CC4)n3n2)cc1	.	-33.5%	.	.	-0.5%
COC(=O)c1ccc(CNC(=O)CSc2nc3ccccc3[nH]2)cc1	-3.1%	-0.4%	-27.3%	-9.9%	-9.9%
Oc1ccc(N=Cc2ccc(O)c(O)c2)cc1	1.58µM*	22.4µM*	-49.3%	-8.5%	-13.5%
CCOc1ccc(N(C(C)C(=O)NCc2ccco2)S(C)(=O)=O)cc1 (centres undefined)	2.1%	44.7µM*	-9.5%	0.4%	8.2%
CCOc1ccc(S(=O)(=O)N2CCC(C(=O)N3CCN(Cc4ccccc4)CC3)CC2)cc1	3.3%	1.4%	198.2%	8.9%	0.2%
CCOc1ccc(Nc2sc(C(=O)c3cccc(OC)c3)c(N)c2S(=O)(=O)c2ccccc2)cc1	.	3.2%	.	.	14.6%
COc1ccc(Br)c(C(=O)NNC(=O)c2ccc(NS(=O)(=O)c3cccs3)cc2)c1	.	-1.2%	-42.5%	3.5%	-1.6%
COc1ccc(NC(=O)c2cc(-c3cc(C)cc(C)c3O)n[nH]2)cc1Cl	-1.0%	-3.5%	11.2µM*	9.6%[3.69 µM]	-0.5%
C/C(CCc1oc2ccccc2c1-c1ccc(C)o1)=N/O	4.1%	20µM*	-0.7%	-20.4%	-9.0%
O=C(CN1CCCN(S(=O)(=O)c2ccc(F)cc2)CC1)Nc1cccc(F)c1	-6.1%	39.8µM*	9.7%	-14.7%	?
Cc1ccc(C)n1-c1cccc(NC(=O)c2ccccc2)c1	-3.5%	?	-21.7%	-6.7%	0.2%
O=C(NC1CCCCC1)c1cc2ccccc2cc1O	?	-4.0%	20µM*	?	-0.4%
COc1cc2c(ccc3cc(OC)c(OC)c(O)c32)cc1O	-5.1%	44.7µM*	-53.3%	-1.8%	-2.0%
Cc1ccccc1CSCC1Nc2ccc(C(=O)NCCc3ccccc3)cc2NC1=O (centres undefined)	.	.	.	31.6µM*	.
O=C(COC(=O)c1nc(Cl)c(Cl)c(Cl)c1Cl)NCc1ccccc1	.	3.98µM*	-23.9%	-5.1%	-20.7%
c1coc(CNc2nc3nonc3nc2NCc2ccco2)c1	?	50.1µM*	-58.0%	17.0%	2.4%
NC(=O)C1CCCN(C(=O)c2ccc(Cl)c(S(=O)(=O)N3CCc4ccccc43)c2)C1 (centres undefined)	.	-7.5%	145.7%	-13.9%	0.0%
CCN1/C(=N\N)c2cccc3cccc1c23	9.98µM*	22.4µM*	-16.3%	-21.7%	-2.0%
CCn1c(SCC(=O)NCc2ccco2)nnc1-c1ccncc1	-1.7%	-5.0%	-15.9%	.	0.4%
COc1ccc(CCNc2oc(-c3ccccc3OC)nc2C#N)cc1	-4.9%	14.1µM*	-2.9%	8.0%	?
CCOC(=O)c1sc2ccccc2c1S(=O)(=O)N1CCN(c2ccccc2F)CC1	.	3.0%	.	.	1.1%
CCSC1(SCC)N=C(N)C2(C#N)C(c3ccccc3)NC3=C(CCC3)C12C#N (centres undefined)	-4.8%	?	-33.9%	?	?
O=C(Nc1ccc2nn(-c3ccccc3)nc2c1)c1ccc(-c2cccc(Cl)c2)o1	.	8.91µM*	.	.	14.7%
CC(=O)c1c(C)[nH]c(C(=O)COc2cc(C)ccc2C(C)C)c1C	-16.9%	-2.3%	-21.3%	-2.4%	8.0%

Compound activity: PubChem, National Center for Advancing Translational Sciences (NCATS)
